This is an account of results in PubChem BioAssay (NCI).

Among the test systems are HCT-15 colon; SNB-75 CNS; SNB-19 CNS; U251 CNS; PC-3 prostate; SK-MEL-5 melanoma; UACC-62 melanoma; LOX IMVI melanoma; SK-MEL-28 melanoma; SK-MEL-2 melanoma; EKVX NSCLC; SN12C renal; UO-31 renal; TK-10 renal; ACHN renal; CAKI-1 renal; CCRF-CEM leukemia; MOLT-4 leukemia; A498 renal.
Test in all cases: NCI-60 one-dose screen, 48 h (100 = growth as untreated, 0 = no growth, -100 = all killed)
What all share (settings): 10 µM unless noted

Compounds without any hit were thinned out: in the full panel of roughly 83,000, 20% have a hit.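 48-hour exposure, single concentration, 96-well plates; percent growth endpoint where 0 means no net growth. Active: below 10.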 Unmarked numbers belong to inactive results. Calls of active or inactive are those of the source.

Take `CC[C@H](CC[C@@H](C)[C@H]1CC[C@H]2[C@@H]3CC=C4C[C@@H](OCCc5nn[nH]n5)CC[C@]4(C)[C@H]3CC[C@]12C)C(C)C`: the growth with HCT-15 colon was 102%; in the experiment on SNB-75 CNS it was 107%; in the experiment with SNB-19 CNS, 110%; in the experiment with U251 CNS, 105%; with PC-3 prostate, 112%; with SK-MEL-5 melanoma, 111%. The growth is 118% in the experiment on UACC-62 melanoma; 99.9% with LOX IMVI melanoma; 110% in the experiment on SK-MEL-28 melanoma; 111% in the experiment with SK-MEL-2 melanoma; 102% in the experiment on EKVX NSCLC; 108% in the experiment on SN12C renal. The growth with UO-31 renal was 99.5%; in the experiment on TK-10 renal, 101%; with ACHN renal, 105%; in the experiment on CAKI-1 renal it was 105%; in the experiment on CCRF-CEM leukemia, 103%; in the experiment on MOLT-4 leukemia it was 100%.

As to `O=C(NCCN1CCOCC1)OCc1nc2nc(Cl)nc(N3CCOCC3)c2[nH]1`, the growth in the experiment with HCT-15 colon was 16.4%; with SNB-75 CNS, 1.3% (active); in the experiment with SNB-19 CNS, 36.2%; with U251 CNS it was 19.7%; with PC-3 prostate it was 24%; with SK-MEL-5 melanoma, -29.7% (active). The growth was 35.1% in the experiment on UACC-62 melanoma; 16.5% with LOX IMVI melanoma; 61.9% with SK-MEL-28 melanoma; 18.9% in the experiment with SK-MEL-2 melanoma; 95.2% in the experiment on EKVX NSCLC; 29.2% with SN12C renal. Also, the growth in the experiment on UO-31 renal is 39.6%; with TK-10 renal, 71%; in the experiment on ACHN renal it was 33.1%; with CAKI-1 renal, 25.2%; in the experiment with A498 renal, -8.24% (active); with CCRF-CEM leukemia it was 5.93% (active). Besides, the growth in the experiment on MOLT-4 leukemia is 19%.

As for `O=C1NC(=O)C(=Cc2cn(Cc3ccccn3)c3ccccc23)C(=O)N1`, the growth with HCT-15 colon is 102%; in the experiment on SNB-75 CNS, 89.2%; in the experiment on SNB-19 CNS, 99.7%; in the experiment with U251 CNS, 97.2%; in the experiment on PC-3 prostate it was 94.2%; in the experiment on SK-MEL-5 melanoma, 98.3%. For the same compound, the growth in the experiment with UACC-62 melanoma is 85.7%; with LOX IMVI melanoma it was 96.7%; in the experiment with SK-MEL-28 melanoma it was 114%; with SK-MEL-2 melanoma it was 102%; with EKVX NSCLC it was 98%; in the experiment on UO-31 renal, 75.5%. Further, the growth with TK-10 renal was 59.8%; with ACHN renal, 104%; with CAKI-1 renal, 13.9%; with A498 renal it was -90.4% (active); in the experiment with CCRF-CEM leukemia, 95.8%.

As for `Fc1ccc(-n2cc(COc3ncnc4sc5c(c34)CCCC5)nn2)cc1Cl`, the growth with HCT-15 colon is 100%; in the experiment with SNB-75 CNS, 90.5%; in the experiment with SNB-19 CNS it was 94.7%; with U251 CNS, 99.7%; with PC-3 prostate, 89.5%; in the experiment with SK-MEL-5 melanoma it was 103%. Besides, the growth with UACC-62 melanoma was 92.2%; in the experiment on LOX IMVI melanoma it was 93.7%; with SK-MEL-28 melanoma it was 110%; with SK-MEL-2 melanoma, 103%; in the experiment with EKVX NSCLC it was 94.1%; in the experiment with SN12C renal it was 98.7%. In addition, the growth with UO-31 renal was 82.3%; in the experiment with TK-10 renal it was 113%; with ACHN renal it was 102%; in the experiment on CAKI-1 renal, 92.7%; in the experiment with CCRF-CEM leukemia it was 89%; with MOLT-4 leukemia it was 98.8%.

Turning to `NC(=O)CN1CCN(c2ccccc2Cl)CC1`, the growth was 107% with HCT-15 colon; 119% in the experiment with SNB-75 CNS; 118% in the experiment on SNB-19 CNS; 111% with U251 CNS; 105% in the experiment with PC-3 prostate; 110% in the experiment on SK-MEL-5 melanoma. Besides, the growth is 113% with UACC-62 melanoma; 109% in the experiment with LOX IMVI melanoma; 110% in the experiment with SK-MEL-28 melanoma; 92.4% in the experiment with SK-MEL-2 melanoma; 108% in the experiment on EKVX NSCLC; 109% in the experiment on SN12C renal. Moreover, the growth was 82.7% in the experiment with UO-31 renal; 116% in the experiment with TK-10 renal; 103% in the experiment with ACHN renal; 96.4% with CAKI-1 renal; 115% with CCRF-CEM leukemia; 111% in the experiment with MOLT-4 leukemia.

Consider `CCCC1C(C(=O)OCC)=C(N)Oc2cc(O)ccc21` (centres undefined), for which the growth in the experiment with HCT-15 colon was 96.7%; in the experiment with SNB-75 CNS, 76.9%; in the experiment on SNB-19 CNS, 103%; with U251 CNS, 104%; in the experiment on PC-3 prostate it was 77.5%; with SK-MEL-5 melanoma it was 96.5%. The growth with UACC-62 melanoma was 94.8%; with LOX IMVI melanoma, 90.4%; in the experiment on SK-MEL-28 melanoma, 114%; with SK-MEL-2 melanoma, 99%; in the experiment with EKVX NSCLC, 80.6%; in the experiment on SN12C renal, 103%. The growth is 70.7% with UO-31 renal; 105% in the experiment on TK-10 renal; 94.1% in the experiment on ACHN renal; 109% in the experiment on A498 renal; 99.7% in the experiment on CCRF-CEM leukemia; 89% in the experiment on MOLT-4 leukemia.

Consider `COc1ccc(C(=O)/C=C/c2cn(Cc3ccc(Cl)cc3)c3ccccc23)cc1`, for which the growth was 39.7% in the experiment with HCT-15 colon; 76.9% with SNB-75 CNS; 82.4% with SNB-19 CNS; 59.6% with U251 CNS; 61.3% in the experiment with PC-3 prostate; 89.1% with SK-MEL-5 melanoma. Further, the growth is 31.3% in the experiment on UACC-62 melanoma; 49.2% in the experiment on LOX IMVI melanoma; 80.6% in the experiment with SK-MEL-28 melanoma; 74.6% in the experiment on SK-MEL-2 melanoma; 89% in the experiment on EKVX NSCLC; 69.4% in the experiment with SN12C renal. Further, the growth in the experiment on UO-31 renal is 53.7%; in the experiment with TK-10 renal, 27.4%; in the experiment on ACHN renal it was 62.1%; in the experiment on CAKI-1 renal it was 2.08% (active); in the experiment with A498 renal, -6.05% (active); in the experiment on CCRF-CEM leukemia it was 41.1%. For the same compound, the growth in the experiment on MOLT-4 leukemia is 39.8%.

With `CCCCCCN(C)Cc1ccc(OCCOc2ccc(CN(C)CCCCCC)cc2)cc1`, the growth with HCT-15 colon is 5.57% (active); in the experiment on SNB-75 CNS, 28.8%; in the experiment on SNB-19 CNS it was 27.9%; with U251 CNS, 7.97% (active); with PC-3 prostate it was 23.9%; with SK-MEL-5 melanoma it was -99.7% (active). Besides, the growth in the experiment on UACC-62 melanoma is -11.5% (active); with LOX IMVI melanoma, -95.3% (active); in the experiment with SK-MEL-28 melanoma, -68.7% (active); in the experiment on SK-MEL-2 melanoma, -40.8% (active); in the experiment on EKVX NSCLC, 55.3%; in the experiment on SN12C renal, 40.1%. In addition, the growth in the experiment with UO-31 renal was -5.75% (active); in the experiment on TK-10 renal, 31.6%; with ACHN renal it was 35.1%; in the experiment on CAKI-1 renal, 27.2%; in the experiment with CCRF-CEM leukemia, 13.3%; with MOLT-4 leukemia, -4.95% (active).

Turning to `CC(C)(C)CC(C)(C)Nc1c(-c2ccc(C(F)(F)F)cc2)nc2cnccn12`, the growth in the experiment with HCT-15 colon was 73.8%; in the experiment on SNB-75 CNS, 81.1%; with SNB-19 CNS it was 91.8%; in the experiment with U251 CNS, 93%; in the experiment with PC-3 prostate, 68.5%; with SK-MEL-5 melanoma it was 90%. Moreover, the growth with UACC-62 melanoma was 72.9%; in the experiment with LOX IMVI melanoma it was 97.6%; in the experiment on SK-MEL-28 melanoma it was 93.9%; in the experiment with SK-MEL-2 melanoma it was 91%; in the experiment with EKVX NSCLC it was 79.4%; with SN12C renal, 86.1%. Besides, the growth with UO-31 renal is 64.1%; in the experiment on TK-10 renal, 102%; with ACHN renal, 87%; in the experiment with CAKI-1 renal, 75.4%; in the experiment with A498 renal it was 83.8%; with CCRF-CEM leukemia it was 85.8%. Besides, the growth with MOLT-4 leukemia was 68.5%.
